Laboratory results reported in PubChem BioAssay (Tox21).
Several values for one entry are separate records, joined by “and”; a condition that tells them apart may be missing. Identical values can stand only once. Inconclusive results are not listed. Some compounds were tested as several samples or in several runs, with calls that do not always agree. Activity calls are given as the source filed them. The call rests on the fitted dose curve; in most records, active means well fitted cell-killing curve with a large enough effect in the repeat runs; inconclusive means weak or mixed curves, or effect the other way; inactive means flat fitted curve, though single readings scatter.

assay: qHTS RealTime-Glo MT Cell Viability Assay in HEK293 cells - 40 hour (AID 1224874); conditions: RealTime-Glo luminescence; max response: hits give low values; further: nearly all actives have a fitted effect of over 50% in size
From the text: U.S. Tox21 Program National Center for Advancing Translational Sciences [NCATS] NIH Chemical Genomics Center [NCGC] U.S. Environmental Protection Agency [EPA] National Institutes of Environmental Health Sciences [NIEHS] National Toxicology Program [NTP] U.S. Food and Drug Administration [FDA] Tox21 Assay Overview: Measure of cell viability is critical in the cell-base assay. Analysis of cell viability is necessary for the characterization of cell responses to cytotoxic drugs and environmental stress. A RealTime-Glo MT Cell Viability Assay to monitor cell viability in real time of continues cell culture during 40 hours of compound treatment was used to screen Tox21 10K library compounds in Hek293 cells. The RealTime-Glo MT Cell Viability Assay is a nonlytic, homogeneous, bioluminescent method to measure cell viability in real time using a simple, plate-based method. The assay involves adding NanoLuc luciferase and a cell-permeant prosubstrate to cells in culture. Viable cells reduce the proprietary prosubstrate to generate a substrate for NanoLuc luciferase. This substrate diffuses from cells into the surrounding culture medium, where it is rapidly used by the NanoLuc Enzyme to produce a luminescent signal. The signal correlates with the number of viable cells, making the assay well suited for cytotoxicity studies.
Tox21 Assay Protocol Summary: The mixture of Hek293 cell suspension and reagents were dispensed at 600cells/6 ul/well in 1536-well tissue culture treated black solid bottom plates using a Multidrop dispenser. After the assay plates were incubated at a 37 C/5% CO2 incubator for 5 hours, 23 nL of compounds dissolved in DMSO, positive and negative controls was transferred to the assay plate by a pintool work station. The plates were incubated at 37 C for 40 hours. The luminescence intensity were measured at 0h, 8h, 16h, 24h, 32h and 40h time points using ViewLux plate reader during compound treatment.
On the % scale 0 is the no-effect control and ±100 the full control effect; potency means the concentration at half of the fitted maximal effect.

**Q.** Which max response does the source give for `CN1C(=O)CC[C@H]1c1cccnc1` here?
**A.** 1.45% (inactive) and 7.43% (inactive)

**Q.** Which max response does the source give for `CCCCOC(=O)c1ccc(N)cc1` here?
**A.** 0.814% (inactive)

**Q.** With `CC(C)CCCCCCCOC(=O)CCCCC(=O)OCCCCCCCC(C)C` as the compound, how does the max response read?
**A.** -6.27% (inactive) and 3.22% (inactive)

**Q.** For `CCNc1cccc(C)c1`, which max response is on record?
**A.** -1.66% (inactive) and 8.48% (inactive)

**Q.** Which max response does the source give for `c1ccc(Oc2ccccc2)cc1` here?
**A.** -2.3% (inactive) and -6.04% (inactive)

**Q.** With `O=C(O)c1cc2ccccc2cc1O` as the compound, how does the max response read?
**A.** -2.62% (inactive) and 6.1% (inactive)

**Q.** Which max response does the source give for `CC(C)(Oc1ccc(CCNC(=O)c2ccc(Cl)cc2)cc1)C(=O)O` here?
**A.** 3% (inactive) and 2.4% (inactive)

**Q.** For `CN/C(=C\[N+](=O)[O-])NCCSCc1csc(CN(C)C)n1`, which max response is on record?
**A.** 2.65% (inactive) and -4.24% (inactive)

**Q.** Which results are given for `CNC(=S)N(C)C`?
**A.** max response: 3.02% (inactive); Potency: 11.6 µM (active)

**Q.** With `N[C@H](Cc1c[nH]c2ccccc12)C(=O)O` as the compound, how does the max response read?
**A.** 20.7% (inactive) and 3.97% (inactive)

**Q.** For `CC1(C)OC[C@@H]2O[C@@]3(C(=O)O)OC(C)(C)O[C@H]3[C@@H]2O1`, which max response is on record?
**A.** -6.82% (inactive) and 4.68% (inactive)

**Q.** Which max response does the source give for `Cc1ccc(S(=O)(=O)N=C=O)cc1` here?
**A.** 0.611% (inactive) and -0.578% (inactive)

**Q.** For `C=C(C)CNCC`, which max response is on record?
**A.** 0.995% (inactive) and -23.9% (inactive)

**Q.** For `c1ccc2c(c1)Cc1ccccc1-2`, which max response is on record?
**A.** -9.32% (inactive) and 10% (inactive)

**Q.** Which max response does the source give for `CC1(C)NC(=O)NC1=O` here?
**A.** 4.62% (inactive) and 21.9% (inactive)

**Q.** With `C=CC[N+](C)(C)CC=C` as the compound, how does the max response read?
**A.** 2.31% (inactive) and 7.96% (inactive)

**Q.** For `COCCOC(=O)c1ccccc1C(=O)OCCOC`, which max response is on record?
**A.** 0.573% (inactive) and 0.131% (inactive)

**Q.** For `NCCN1CCNCC1`, which max response is on record?
**A.** 1.25% (inactive) and -21.7% (inactive)

**Q.** With `OCc1cccc(Oc2ccccc2)c1` as the compound, how does the max response read?
**A.** -0.677% (inactive) and -9.74% (inactive)

**Q.** For `CCCCCCCO`, which max response is on record?
**A.** 10.9% (inactive) and 3.74% (inactive)

**Q.** With `CCOCC(=O)O` as the compound, how does the max response read?
**A.** -1.6% (inactive) and 8.63% (inactive)

**Q.** With `CCCCCCCCCCCC(=O)OC` as the compound, how does the max response read?
**A.** -2.49% (inactive) and 7.82% (inactive)

**Q.** Which max response does the source give for `COc1ccc(OC)cc1` here?
**A.** 5.27% (inactive) and 14.7% (inactive)

**Q.** With `CC(=O)c1ccc(O)cc1` as the compound, how does the max response read?
**A.** 0.924% (inactive) and -3% (inactive)

**Q.** Which max response does the source give for `CCCCC(C=O)CC` (stereo not given) here?
**A.** -0.352% (inactive) and 2.13% (inactive)

**Q.** For `CC(=O)CC(C)(C)O`, which max response is on record?
**A.** 0.169% (inactive) and 3.54% (inactive)

**Q.** Which max response does the source give for `CN(C)c1ccc(O)c2c1C[C@H]1C[C@H]3[C@H](N(C)C)C(=O)C(C(N)=O)=C(O)[C@@]3(O)C(=O)C1=C2O` here?
**A.** -2.64% (inactive) and -1.12% (inactive)

**Q.** Which max response does the source give for `COc1ccc(C)cc1N` here?
**A.** 3.89% (inactive) and 7.66% (inactive)

**Q.** Which max response does the source give for `CN(C)CCOC(=O)COc1ccc(Cl)cc1` here?
**A.** -6.44% (inactive) and 0.203% (inactive)

**Q.** With `O=c1[nH]cnc2[nH]ncc12` as the compound, how does the max response read?
**A.** -0.951% (inactive) and 0.0063% (inactive)

**Q.** Which max response does the source give for `OC1C(O)C(O)C(O)C(O)C1O` (stereo not given) here?
**A.** 9.45% (inactive) and 0% (inactive)

**Q.** For `CC(O)CC(C)(C)O` (stereo not given), which max response is on record?
**A.** 13.3% (inactive) and 0.19% (inactive)

**Q.** For `C=CC(C)CCCC(C)(C)O` (stereo not given), which max response is on record?
**A.** 5.11% (inactive) and 3.85% (inactive)

**Q.** Which max response does the source give for `CC1(C)CC(N)CC(C)(CN)C1` (stereo not given) here?
**A.** -9.67% (inactive) and 2.41% (inactive)

**Q.** Which max response does the source give for `CC(C)CC(C)O` (stereo not given) here?
**A.** 6.34% (inactive) and 7.03% (inactive)

**Q.** For `CCNc1ccccc1`, which max response is on record?
**A.** 0.38% (inactive) and 24% (inactive)

**Q.** With `C=C(C)C(=O)OCC(C)C` as the compound, how does the max response read?
**A.** 0.908% (inactive) and 6.86% (inactive)

**Q.** For `CC1(C)S[C@@H]2[C@H](NC(=O)COc3ccccc3)C(=O)N2[C@H]1C(=O)O`, which max response is on record?
**A.** 0.704% (inactive) and 1.33% (inactive)

**Q.** For `NCCNCCN`, which max response is on record?
**A.** -1.22% (inactive) and 0.475% (inactive)
